Among all 1,900 compounds or so, about 240 (13%) were called active. The list is a sample of the results. A number with no mark means an inactive call.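 How the source made its calls: active means mean inhibition at least 40% at 20 µM, or signal 3 deviations below plate average, so some actives read negative; inactive means the rest.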

The target of the test is Prothrombin (Bos taurus) (UniProt P00735). In words: blocking of thrombin cleavage of Ub4 substrate – biochemical, fluorescence polarization, single concentration, counter-screen for Rpn11 inhibitor project, confirmation (AID 602333).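 Further: plate controls were thrombin with DMSO for no effect and buffer wells lacking thrombin for full effect.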 The settings on record: bovine thrombin cleavage of Ub4-pepOG, at 20 µM, stronger effect = higher value. For orientation: Polarisation of emitted light reports the rotation of a fluorescent probe.
Chain of Prothrombin (Bos taurus) (P00735 whole entry, looked up): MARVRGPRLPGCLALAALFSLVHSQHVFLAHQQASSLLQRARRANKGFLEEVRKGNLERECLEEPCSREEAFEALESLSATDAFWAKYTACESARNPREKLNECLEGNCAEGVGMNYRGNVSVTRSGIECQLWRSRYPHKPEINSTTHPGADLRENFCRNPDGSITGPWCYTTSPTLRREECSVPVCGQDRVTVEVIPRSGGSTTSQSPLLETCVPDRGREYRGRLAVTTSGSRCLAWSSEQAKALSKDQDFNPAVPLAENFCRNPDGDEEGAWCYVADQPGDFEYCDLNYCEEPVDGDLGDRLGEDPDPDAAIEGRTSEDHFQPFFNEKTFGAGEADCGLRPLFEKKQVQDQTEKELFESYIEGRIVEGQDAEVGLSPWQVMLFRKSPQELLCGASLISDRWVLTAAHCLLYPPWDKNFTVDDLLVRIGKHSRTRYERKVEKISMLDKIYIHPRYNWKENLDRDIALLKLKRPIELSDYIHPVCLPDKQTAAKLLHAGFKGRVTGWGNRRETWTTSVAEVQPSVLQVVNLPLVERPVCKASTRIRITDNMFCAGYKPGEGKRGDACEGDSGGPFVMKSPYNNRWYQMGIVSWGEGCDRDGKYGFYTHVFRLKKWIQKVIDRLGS
The inhibition is the change of the read-out against control, counted positive when it falls. Consider `CCN1CCCC1CNC(=O)c1cc2c(=O)n(C)c3ccccc3c2n1C` (stereo unspecified), for which the inhibition is -4.94%.
Turning to `C=CCn1c(=S)[nH]c2scc(-c3ccco3)c2c1=O`, the inhibition is -8.62%.
On to `COc1ccc(NC(=O)Cn2c(-c3ccc(OC)cc3)cn(-c3ccc(C)cc3)c2=O)cc1`, for which the inhibition is 29.3%.
Regarding `CC(C)(C)NC(=O)CSC(=Nc1ccccc1F)NC#N`, the inhibition was 4.77%.
To `Cc1c(NC(=O)CSc2cccc3cccnc23)c(=O)n(-c2ccccc2)n1C` belongs -11.3%.
Then `CCNCc1cc2cc(C)ccc2[nH]c1=O`, with 7.4%; and `Oc1ccc(/C=N/Nc2nc(-c3ccccc3F)nc3ccccc23)c(O)c1`, with 5.18%.
To `CCOc1cc(/C=C2\SC(N3CCCCC3)=NC2=O)ccc1O` belongs 21%.
Turning to `CCOc1ccc(-n2c(O)c(/C=N/Nc3nnc(C)c(=O)[nH]3)c3ccccc3c2=O)cc1`, the inhibition was -1.67%.
Then `O=C(CSc1cccc2cccnc12)N/N=C/c1cccnc1`, with -13.1%; and `C=CC1=C(C(=O)O)N2C(=O)[C@@H](NC(=O)/C(=N/OCC(=O)O)c3csc(N)n3)[C@H]2SC1`, with -49.6%.
For `O=C(COc1cccc(F)c1)Oc1ccc(C(=O)c2ccccc2)cc1`, the inhibition is -6.51%.
Then `NC(N)=N/N=C/c1ccc(OCc2ccc(Cl)cc2Cl)cc1`, with -36.6%; and `CS(=O)(=O)c1ccc2c(c1)SC1=NC(=O)/C(=C/c3ccco3)C(=N)N12`, with 26%; and `Cc1cc(/C=C2/SC(=O)N(CC(=O)N3CCCC3)C2=O)ccc1N1CCOCC1`, with 23.9%.
To `O=C(O)c1ccc(NN=CC2=C(N3CCOCC3)/C(=C/c3ccccc3)CC2)cc1` belongs 46.5% (active).
To `CC(=O)Nc1ccccc1Sc1ccc2c3c(cccc13)C(=O)N(c1ccc(C)cc1)C2=O` belongs 4.95%; to `C=CC[n+]1c(-c2ccc(C)cc2)csc1NNC(=O)Nc1ccccc1`, 4.61%; to `COc1ccc2[nH]c(=O)c(-c3noc(-c4ccc(F)cc4)n3)cc2c1`, 2.93%.
`N#Cc1ccc(C(=O)Nc2cccc3cccnc23)c(F)c1`: the inhibition was -28.1%.
Then `Cc1ccc(N=Cc2c(O)cc(C)oc2=O)c(C)c1`, with 8.99%; and `CN(C)CCOC1c2ccccc2-c2ccccc21`, with -14%; and `C/C(=N/Nc1nc(-c2ccccc2)c(CC(=O)O)s1)c1ccccc1`, with 11.8%.
With `CCCS(=O)(=O)N1CCCC(C(=O)NCc2ccco2)C1` (stereo unspecified), the inhibition was -12.9%.
Then `CN(C)c1ccc(-n2cccc2/C=C2/SC(=Nc3ccc(F)cc3)NC2=O)cc1`, with -29.3%; and `O=C1NC(=O)C2C1C(c1ccc([N+](=O)[O-])cc1)=NN2Cc1ccccc1` (stereo unspecified), with 15.8%.
